The list is not random: actives were taken first. Their share in the collection is about 2.6%.
CCT modulator – High-Throughput Screening for Modulators of Cytosolic Chaperonin Activity; 360,000 compounds, 0.3% hits; activity change, % (no concentration beside the values), hits read low; purified chaperonin ATPase assay, HTRF ADP detection, 30 min; in the data active means activity change below about -30%
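First, chaperonin was dispensed at 40 nM or 20 nM final depending on batch activity. Next, compounds were pinned at 76 uM and ATP added at 10 uM. After 30 min at 37 °C, ADP detection reagents ran 30 min at ambient temperature.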
A-T KAP1 phos – qHTS Assay for Identifying a Potential Treatment of Ataxia-Telangiectasia; F2112 A-T fibroblasts, KAP-1 phosphorylation AlphaLISA; neocarzinostatin DNA damage 30 min before lysis; Potency, µM (doses to about 57.5 µM), most hits filed as activators; 320,000 compounds, 0.19% hits; further: nearly all actives have a fitted effect of over 45% in size
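hTERT-immortalized A-T patient fibroblasts (F2112), 500 cells/well in OPTI-MEM, 1% FBS, got compounds for 60 min, then NCS for 30 min at 37C. Lysates were then assayed for phospho-KAP-1 by AlphaLISA (anti-pKAP1 donor, anti-KAP1 acceptor beads), 6 hr at 25C.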
Nrf2 inh – Nrf2 qHTS screen for inhibitors | A549 ARE-Fluc reporter, luciferase luminescence, 18-24 h | Potency, µM (doses to about 46 µM), actives largely listed as inhibitors | 360,000 compounds, 2.1% hits | AID 504444, 2011; further: nearly all actives have a fitted effect of over 60% in size
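Cells were seeded and rested 2 h, then exposed to compounds for 18-24 h. CellTiter-Fluor was read first as a viability measure. BugLite was added 15 min before the final luminescent read of ARE-luciferase activity in A549 cells.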
A549 viability – Nrf2 qHTS screen for inhibitors: counterscreen for cytotoxicity; A549 ARE-Fluc cells, CellTiter-Fluor viability, 18-24 h; Potency, µM (highest dose often 46 µM), actives largely listed as inhibitors; 390,000 compounds, 0.16% hits; AID 504648, 2011
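A549 ARE_Fluc cells in 5% FBS OPTI-MEM were exposed to compounds in concentration-response for 18-24 h at 37 deg C. Viability was read by CellTiter-Fluor fluorescence (Ex 405/Em 525) after 30 min, before the luciferase read.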
TCR activator – Activators of T cell receptors: qHTS campaign. 330,000 tested, under 10 active. primary human leukocytes, anti-CD3, IL-2 HTRF, 48 h. Potency, µM (series often up to 9.22 µM), most hits filed as activators
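Primary human leukocytes receive a-CD3 beads and test compound and are incubated 48 hr. Secreted IL-2 is then assayed by HTRF, measuring 665nm acceptor emission after 320nm excitation of the europium donor.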
Nrf2 ARE act – qHTS of Nrf2 Activators; AREc32 ARE-luciferase reporter (MCF7-derived line), luminescence, 24 h; Potency, µM (series often up to 46.1 µM), most hits filed as activators; 410,000 compounds, 0.31% hits; AID 624171, 2012; further: nearly all actives have a fitted effect of over 65% in size
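Nrf2 activation is followed as ARE-luciferase induction in the AREc32 line after one day of compound treatment; luminescence is read with Steady-Glo.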
A number is an active result; i = inactive; ? = inconclusive; nt = not tested or not shown; [ ] = remark or other dose. Unless noted, the call rests on the fitted dose curve; in most records, active means well fitted curve in the direction sought with a large enough effect; inconclusive means small, poorly fitted or top-dose-only effect, or another doubt; inactive means no such curve, though single readings can be large; an effect the other way counts as inactive or inconclusive.

SMILES	CCT modulator	A-T KAP1 phos	Nrf2 inh	A549 viability	TCR activator	Nrf2 ARE act
CC(=O)Nc1cccc(S(=O)(=O)N2CCCN(S(=O)(=O)c3ccc4c(c3)OCCO4)CC2)c1	nt	nt	14.6µM	i	nt	nt
CN(CC(=O)Nc1ccccc1Cl)C(=O)c1cc(C2CC2)nn1-c1ccccc1	-30.9	i	i	i	nt	i
c1ccc(CCc2nc(-c3ccccc3)no2)cc1	i	i	i	i	i	i
CCOC(=O)c1c(NC(=O)/C=C/C(=O)O)sc(C)c1-c1ccc(C(C)(C)C)cc1	i	?	?	i	i	?
CCc1nc2cccnc2n1-c1ccc(CC(=O)O)cc1	i	i	i	i	i	i
COc1ccc(/C=N/NC(=O)c2cc(C(C)(C)C)[nH]n2)cc1COc1ccc(F)cc1F	i	i	20.6µM	?	i	i
COc1ccc(CCNC(=O)c2ccc(-c3cccc([N+](=O)[O-])c3)o2)cc1OC	i	i	?	i	i	i
O=C(Cn1cc(CN(Cc2ccccc2)Cc2ccccc2)nn1)Nc1cc(C(F)(F)F)ccc1Cl	nt	nt	i	i	nt	nt
Cc1ccc(NC(=O)CN(C)CC(=O)Nc2cccc(F)c2)cc1S(=O)(=O)N1CCCCCC1	i	i	?	?	i	i
CCN1C(C(=O)c2ccccc2)=C(OC(=O)C(C)C)c2ccccc2S1(=O)=O	nt	nt	?	?	nt	i
C#CCOCCOCCOCCNc1nc(N2CCN(C(=O)[C@H]([C@@H](C)CC)n3cc([C@@H](N)CO)nn3)CC2)nc(N2CCN(C(=O)[C@H]([C@@H](C)CC)n3cc([C@@H](N)CO)nn3)CC2)n1	nt	40µM	nt	nt	nt	nt
Cc1ccc(F)cc1NC(=O)CN1CCN(Cc2ccccc2)CC1	i	i	i	i	i	i
CCOC(=O)c1cccc(NC(=O)COc2ccc([N+](=O)[O-])cc2)c1	i	i	26µM	i	i	i
O=C(CSc1nnc(-c2ccncc2)o1)Nc1cc(F)ccc1F	-118.9	i	i	i	i	i
Cc1ccc(OCc2ccc(-c3nc(C#N)c(NCc4cccnc4)o3)o2)cc1	nt	nt	?	i	nt	i
CCOC(=O)Cc1c(Sc2ccccc2)c2ccccc2n1C	i	i	23µM	i	i	i
O=C(O)c1cccc(-c2noc(-c3ccccc3F)n2)c1	nt	nt	?	i	nt	nt
CCOc1cc(CNc2ccc(N3CCCCC3)cc2)cc(Br)c1OCC(=O)NC(C)(C)C	i	i	16.4µM	?	i	i
COc1ccc(C(=O)Nc2cc3c(oc2=O)CCCC3=O)cc1	i	i	?	i	nt	i
CCOC(=O)c1c(C)c(C)n(Cc2cccc(OC)c2OC)c1C	i	i	?	i	nt	i
Cn1c(=O)n(/N=C/c2ccccc2)c2ccccc21	i	i	i	i	i	11.2µM
COc1ccc(/C=C2\CCCC3C2=NN(C(=O)CSc2ncn[nH]2)C3c2ccc(OC)cc2)cc1 (stereo not given)	i	i	?	i	i	i
C/C(=N\NC(=O)c1ccccn1)c1ccc(Cl)cc1	i	i	i	i	i	i
Cc1cc(C)cc(NC(=O)C2CCN(C(=O)c3cnn(-c4ccccc4)c3-n3cccc3)CC2)c1	nt	nt	?	i	nt	i
N/C(=N\OC(=O)c1cccc(Br)c1)c1ccccn1	i	i	?	i	i	?
SMILES	CCT modulator	A-T KAP1 phos	Nrf2 inh	A549 viability	TCR activator	Nrf2 ARE act
CCn1nc(C)c2c(-c3ccccc3)cc(=O)n(C(C)C(=O)NCCC(C)C)c21 (stereo not given)	nt	nt	i	i	nt	i
CC(C)(c1ccccc1)c1ccc(OCC2CO2)cc1 (stereo not given)	-30	i	i	i	i	i
CCOC(=O)N1CCN(C(=O)CNC(=O)c2ccc(Br)o2)CC1	-53	i	i	i	i	i
CCC(=O)c1ccc(OCC(=O)Nc2cc(S(=O)(=O)N3CCCCC3)ccc2N2CCN(CC)CC2)cc1	-120.8	i	i	i	i	i
COC(=O)c1cc(NC(=O)c2cccc(C(F)(F)F)c2)c(=O)oc1C	i	i	?	i	i	i
c1coc(-c2ccnc3nc(-n4cccc4)nn23)c1	i	i	i	i	i	7.94µM
C/C=C(\C)C(=O)OC1[C@H](OC(C)=O)C2(CO)C(CC1(C)C)C1=CCC3C4(C)CCC(O[C@@H]5O[C@H](C(=O)O)[C@@H](O[C@@H]6O[C@H](CO)[C@@H](O)[C@H](O)[C@H]6O)[C@H](O)[C@H]5O[C@H]5O[C@H](CO)[C@@H](O)[C@H](O)[C@H]5O)[C@](C)(CO)C4CCC3(C)[C@]1(C)C[C@H]2O (stereo not given in full)	i	nt	18µM	?	i	i
CC1=C/C(=C(\c2cc(C)c(O)c(Br)c2)c2ccccc2S(=O)(=O)O)C=C(Br)C1=O	i	i	?	16µM	i	i
Cc1nc2cc(-c3cccc(F)c3)nn2c(C)c1CCC(=O)NC(C)c1ccccc1 (stereo not given)	nt	nt	3.7µM	i	nt	i
O=C(/C=C/Nc1ccccc1Oc1ccccc1)c1ccco1	i	i	i	i	i	?
COc1ccc(/C=C/c2ccc3cccc(O)c3n2)c(OC)c1OC	i	i	?	i	i	22.4µM
O=C(Cc1c(F)cccc1Cl)N/N=C/c1cccs1	i	i	i	i	i	i
CCOc1ccc(S(=O)(=O)N2CCC(C(=O)NCC3CCCO3)CC2)cc1 (stereo not given)	i	i	i	i	i	i
COc1ccccc1Cn1c(=S)[nH]c2cc(C(=O)N3CCN(c4ccccc4OC)CC3)ccc2c1=O	i	i	i	i	i	i
CC(=O)Nc1ccc(S(=O)(=O)NCCSCc2c(Cl)cccc2Cl)cc1	i	i	14.6µM	i	i	i
O=C(C[C@H]1C[C@H](C(=O)N2CCCCC2)[C@@]2(CCc3ccccc3)c3[nH]c4cc(-c5ccco5)ccc4c3CCN2C1=O)NCc1ccco1	i	i	i	i	i	i
O=C(/C=C/C=C/c1ccccc1)c1ccco1	i	i	i	i	i	11µM
Cc1cccc(N2CCN(C(=O)c3cnn(-c4cccc(Cl)c4C)c3C3CCNCC3)CC2)c1C	nt	nt	?	i	nt	i
CC1(C)Cc2c(c(-c3ccco3)nc3sc4c(NCCCO)ncnc4c23)CO1	-42	i	i	i	i	i

Bioassay records as filed in PubChem BioAssay.
